Data on 23 compounds can be found in PubChem BioAssay (Tox21).

Molecules are shown by their SMILES. Unmarked numbers belong to inactive results. Inconclusive results are not listed. The source made the active and inactive calls. Calls come from the whole dose curve; as a rule, active = well fitted curve in the direction sought with a large enough effect in the repeat runs; inconclusive = weak or mixed curves; inactive = no such curve, though single readings can be large; an effect the other way counts as inactive or inconclusive.

A short description of experiment [1]: A CellTox Green Cytotoxicity Assay to monitor cytotoxicity in HepG2 cells - 0 hour (AID 1224882). Note: nearly all actives have a fitted effect of over 35% in size. Note: potency is the fitted concentration of half-maximal effect. Put shortly:
(§1)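 Using 1536-well format, dye-containing HepG2 suspension was seeded, allowed 5 h at 37 C/5% CO2, dosed by pintool with compounds, positive and negative controls, and imaged for fluorescence across 40 h.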

Experiment [2] is described as follows: A CellTox Green Cytotoxicity Assay to monitor cytotoxicity in HepG2 cells - 32 hour (AID 1224883). Note: nearly all actives have a fitted effect of over 50% in size. Note: potency is the fitted concentration of half-maximal effect. Put shortly:
as §1

Experiment [3] in a line: A CellTox Green Cytotoxicity Assay to monitor cytotoxicity in HEK293 cells - 8 hour (AID 1224884). Note: nearly all actives have a fitted effect of over 35% in size. Note: potency is the fitted concentration of half-maximal effect. The method in brief:
(§2)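 Fluorescence intensity, read at 0, 8, 16, 24, 32 and 40 h of compound treatment, reflected dye binding to DNA of dead HEK293 cells; compounds (23 nL, DMSO) were added 5 h after plating cells with reagent.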

A short description of experiment [4]: qHTS RealTime-Glo MT Cell Viability Assay in HepG2 cells - 16 hour (AID 1224885). Note: nearly all actives have a fitted effect of over 50% in size. The method in brief: (§3)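 qHTS, HepG2, 600 cells/well, RealTime-Glo (NanoLuc + prosubstrate) added with cells; 5 h preincubation; DMSO compound addition; 37 C; luminescence at 0/8/16/24/32/40 h.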
A short description of experiment [5]: qHTS RealTime-Glo MT Cell Viability Assay in HEK293 cells - 24 hour (AID 1224886). For activity change, negative = cytotoxicity: top concentration of the series differs between compounds. Note: nearly all actives have a fitted effect of over 50% in size. Note: potency is the fitted concentration of half-maximal effect. The method in brief:
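Assay medium contained NanoLuc luciferase plus cell-permeant prosubstrate, added with HEK293 cells at 600 cells/well. After 5 h at 37 C/5% CO2 compounds were added; plates stayed at 37 C for 40 h with serial luminescence reads.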
In general terms: In qHTS, concentration-response curves come from the screen itself.

The nature of experiment [6]: qHTS RealTime-Glo MT Cell Viability Assay in HEK293 cells - 8 hour (AID 1224887). For activity change, negative = cytotoxicity: top concentration of the series differs between compounds. Note: nearly all actives have a fitted effect of over 50% in size. Note: potency is the fitted concentration of half-maximal effect. Put shortly: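 Viable HEK293 cells reduce a cell-permeant prosubstrate; the product diffuses out and is consumed by NanoLuc in the medium to give light. Compounds went in after a 5 h incubation and plates were read over the treatment course.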
Experiment [7] can be described thus: qHTS RealTime-Glo MT Cell Viability Assay in HepG2 cells - 0 hour (AID 1224889). Note: nearly all actives have a fitted effect of over 50% in size. Note: potency is the fitted concentration of half-maximal effect. The method in brief:
as §3

Experiment [8] in a line: A CellTox Green Cytotoxicity Assay to monitor cytotoxicity in HepG2 cells - 8 hour (AID 1224890). Note: nearly all actives have a fitted effect of over 45% in size. Put shortly:
as §1

A short description of experiment [9]: qHTS assay to identify small molecule antagonists of the estrogen receptor alpha (ER-alpha) signaling pathway using the BG1 cell line in the presence of 0.1 nM 17-beta-estradiol - cell viability counter screen (AID 1259241). Note: nearly all actives have a fitted effect of over 40% in size. Put shortly:
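CellTiter-Fluor read (30 min, 37C) on ER-alpha/ERE-luc VM7Luc4E2 cells; 22 hr compound treatment; agonist 0.1 nM E2 final; same-well multiplex.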

A short description of experiment [10]: A CellTox Green Cytotoxicity Assay to monitor cytotoxicity in HEK293 cells - 16 hour (AID 1224888). Note: nearly all actives have a fitted effect of over 35% in size. Note: potency is the fitted concentration of half-maximal effect. The method in brief:
as §2
% is set by controls: 0 for no effect and ±100 for the full control effect.

With `CC(C)C(=O)OC/C=C/c1ccccc1`, the Potency entry in experiment [1], in experiment [2], in [3], in experiment [5], in experiment [6] and in experiment [7] was “inactive” each time. Moreover, the Potency entry in [8] and in experiment [9] was “inactive” throughout. Also, the outcome in experiment [4] was inactive.
As for `CCCCc1ccc2nc(NC(=O)OC)[nH]c2c1`, the Potency result in experiment [1], in experiment [2], in experiment [3], in experiment [5], in [6] and in [7] was “inactive” each time. In addition, the Potency result in experiment [8] and in [9] was “inactive” each time. In addition, the outcome in experiment [4] was inactive.
For the compound `FC(F)(F)C(F)(F)C(F)(F)C(F)(F)C(F)(F)C(F)(F)C(F)(F)C(F)(F)Br`, the Potency result in experiment [1], in experiment [2], in experiment [3], in experiment [5], in experiment [6] and in experiment [7] was “inactive” in each case. Further, the Potency entry in experiment [9] is “inactive”. For the same compound, the call in [4] was inactive.
As to `CC(=O)OC1C2(C)CCC(C2)C1(C)C` (centres undefined), the Potency result in [1], in [2], in experiment [3], in [5], in [6] and in experiment [7] was “inactive” throughout. Moreover, the Potency entry in experiment [8] and in [9] was “inactive” each time. In addition, the outcome in experiment [4] was inactive.
On to `Cc1c(-c2ccccc2)oc2c(C(=O)OCCN3CCCCC3)cccc2c1=O`, for which the Potency result in experiment [1], in [2], in experiment [3], in experiment [10], in experiment [7] and in [8] was “inactive” in each case. Besides, in experiment [9], the Potency result was “inactive”. Also, the compound was called inactive in experiment [4]. For the same compound, the Potency in experiment [6] was 19 µM (active).
With `O=C1CCC(C2CCCCC2)CC1`, the Potency was 38.9 µM (active) in experiment [1], 38.9 µM (active) in [2], 43.6 µM (active) in experiment [3] and 43.6 µM (active) in experiment [10]. In addition, the result in [4] was inactive. For the same compound, the Potency entry in experiment [7] and in experiment [9] was “inactive” throughout.
For the compound `CN1[C@@H]2CC[C@H]1CC(OC(=O)c1c[nH]c3ccccc13)C2` (some centres undefined), the Potency entry in experiment [1], in experiment [2], in experiment [3], in [5], in experiment [6] and in [7] was “inactive” each time. The Potency entry in experiment [8] and in [9] was “inactive” in each case. Moreover, in experiment [4], the call was inactive.
With `CC1(C)O[C@@H]2C[C@H]3[C@@H]4CCC5=CC(=O)CC[C@]5(C)[C@@]4(F)[C@@H](O)C[C@]3(C)[C@]2(C(=O)CCl)O1`, the Potency entry in [1], in [2], in experiment [3], in experiment [6], in experiment [10] and in experiment [9] was “inactive” in each case. In [4], the compound was classed as inactive. Further, the Potency in [7] was 5.35 µM (active).
For `CCCS(=O)c1ccc2nc(NC(=O)OC)[nH]c2c1` (centres undefined), the Potency entry in [1], in experiment [3], in experiment [5], in experiment [6], in experiment [7] and in [8] was “inactive” in each case. Besides, in experiment [2], the Potency was 16.9 µM (active). Besides, the result in experiment [4] was inactive.
For the compound `CCOc1ccc2nc(N)sc2c1`, the Potency result in experiment [1], in experiment [2], in experiment [3], in [5], in experiment [6] and in experiment [7] was “inactive” in each case. For the same compound, in experiment [9], the Potency entry was “inactive”. The call in experiment [4] was inactive.
Take `CCN(CCCc1ccccc1)CCCc1ccccc1`: the Potency result in experiment [1], in [2], in [3], in experiment [6], in [10] and in experiment [7] was “inactive” in each case. Moreover, the Potency result in experiment [8] and in [9] was “inactive” in each case. For the same compound, the outcome in experiment [4] was inactive.
With `COc1ccccc1N1CCN(CCCNc2cc(=O)n(C)c(=O)n2C)CC1`, the Potency result in experiment [1], in experiment [2], in experiment [3], in experiment [10], in experiment [7] and in experiment [8] was “inactive” each time. Moreover, the Potency entry in experiment [9] is “inactive”. In addition, in experiment [4], the call was inactive.
Take `C[C@]12CCC(=O)C=C1CC[C@@H]1[C@@H]2CC[C@@]2(C)[C@H]1CC[C@]2(O)C(=O)CO`: the Potency entry in [1], in experiment [2], in [3], in experiment [6], in experiment [10] and in experiment [8] was “inactive” throughout. The Potency result in experiment [9] was “inactive”. Moreover, the compound was called inactive in experiment [4].
For `CCOc1ccccc1N`, the Potency result in [1], in [2], in [3], in experiment [6], in [10] and in [7] was “inactive” each time. The Potency entry in [8] and in [9] was “inactive” each time. Moreover, the compound was classed as inactive in [4].
In the case of `FC(F)(F)c1ccccc1`, the Potency result in experiment [1], in experiment [2], in [3], in experiment [5], in [6] and in experiment [7] was “inactive” throughout. Further, the Potency entry in experiment [8] and in [9] was “inactive” in each case. In experiment [4], the outcome was inactive.
As for `CN1C(=O)CC(c2ccccc2)C1=O` (centres undefined), the Potency result in [1], in experiment [2], in experiment [3], in experiment [5], in experiment [6] and in experiment [7] was “inactive” each time. Besides, the Potency result in experiment [8] and in [9] was “inactive” each time. Moreover, in experiment [4], the call was inactive.
`COc1cc2c(cc1N)oc1ccccc12`: the Potency entry in experiment [1], in [2], in [3], in experiment [10], in [7] and in experiment [9] was “inactive” each time. Besides, the compound was classed as inactive in experiment [4].
As for `CC(C)(C)C1CCCCC1=O` (centres undefined), the Potency result in experiment [1], in [2], in experiment [3], in [5], in experiment [6] and in experiment [7] was “inactive” in each case. Further, the Potency entry in [9] was “inactive”. The outcome in experiment [4] was inactive.
As to `Cc1nc(-c2ccccn2)ncc1C(=O)Nn1cc(C)c2cc(F)ccc21`, the Potency entry in experiment [1], in experiment [2], in experiment [3], in [7], in experiment [8] and in experiment [9] was “inactive” each time. Besides, the result in experiment [4] was inactive. In addition, the figures for the Potency in experiment [5] and in experiment [6] were 1.55 µM (active) and 1.95 µM (active), respectively.
As for `O=C(O)c1ccccc1Nc1cc(Cl)ccc1C(=O)O`, the cytotoxicity in experiment [1] was -1.43% [at 15.8 µM]. For the same compound, the cytotoxicity increase is 20.7% [at 15.8 µM] in [2] and -18.6% [at 15.8 µM] in [3]. The activity change, negative = cytotoxic in experiment [4] is 0.467% [at 15.8 µM]. The activity change, negative = cytotoxicity in [5] is 7.65% [at 15.8 µM]; in [6] it was -4.99% [at 15.8 µM]; in experiment [7], -2.93% [at 15.8 µM]; in experiment [9], -25.8% [at 19 µM].
Consider `C=CC1CO1` (centres undefined), for which the Potency result in experiment [1], in experiment [2], in experiment [3], in experiment [5], in experiment [6] and in [7] was “inactive” in each case. The Potency entry in [8] and in experiment [9] was “inactive” in each case. The outcome in experiment [4] was inactive.
For `CC1(O)CSC(C)(O)CS1` (centres undefined), the Potency entry in experiment [1], in experiment [2], in [3], in experiment [5], in experiment [10] and in experiment [7] was “inactive” each time. Moreover, the Potency result in [8] is “inactive”. Also, the call in experiment [4] was inactive.
Take `CN(C)Cc1ccccc1`: the Potency result in [1], in [2], in experiment [3], in experiment [5], in [6] and in experiment [7] was “inactive” each time. Further, the Potency entry in [8] and in [9] was “inactive” throughout. Moreover, the compound was classed as inactive in experiment [4].
